Experiment in all cases: NCI-60 one-dose screen, 48 h (100 = growth as untreated, 0 = no growth, -100 = all killed)
Assay [1] concerns NCI-H226 lung. To be noted: 10 µM unless noted.
Assay [2] relates to NCI-H522 lung. The settings on record: 10 µM unless noted.
Assay [3] concerns COLO 205 colon. The settings on record: 10 µM.
The test system of assay [4] is HT29 colon. To be noted: 10 µM unless noted.
Assay [5] concerns SNB-75 CNS. The settings on record: 10 µM unless noted.
The subject of assay [6] is PC-3 prostate. The settings on record: 10 µM unless noted.
The test system of assay [7] is SK-MEL-5 melanoma. The settings on record: 10 µM unless noted.
Assay [8] has as its system EKVX NSCLC. To be noted: 10 µM unless noted.
In assay [9] the test system is CAKI-1 renal. The settings on record: 10 µM unless noted.
Assay [10] deals with CCRF-CEM leukemia. The settings on record: 10 µM unless noted.
The subject of assay [11] is RPMI-8226 leukemia. To be noted: 10 µM unless noted.
The subject of assay [12] is OVCAR-5 ovarian. The settings on record: 10 µM unless noted.
Assay [13] has as its system OVCAR-3 ovarian. To be noted: 10 µM unless noted.
The test system of assay [14] is HS 578T breast. To be noted: 10 µM unless noted.
Assay [15] has as its system MCF7 breast. To be noted: 10 µM unless noted.
The test system of assay [16] is HOP-92 NSCLC. The settings on record: 10 µM unless noted.
The test system of assay [17] is MALME-3M melanoma. To be noted: 10 µM unless noted.
The test system of assay [18] is IGROV1 ovarian. To be noted: 10 µM.

The panel holds about 83,000 compounds, 20% with a hit somewhere; the sample as a whole holds those more often.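 Single-dose data. Exposure time 48 hours. Values below 10 considered active.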 A number with no mark means an inactive call. Calls of active or inactive are those of the source.

Regarding `NC(Cc1ccc2c(c1)OCO2)c1ccc2c(c1)OCO2` (stereo unspecified), the growth in assay [1] is 105%; in assay [2], 97.2%; in [3], 99.9%; in [4] it was 102%; in assay [5], 75.4%; in assay [6], 93.4%. Also, the growth in assay [7] was 103%; in assay [8] it was 126%; in assay [9], 95.2%; in assay [10] it was 98.2%; in [11] it was 96.3%; in assay [12], 109%. In addition, the growth in [13] was 120%; in assay [14], 103%; in assay [15], 89.2%.
Take `[Cl][Hg][n]1cnc2c(Cl)c(Cl)c(Cl)cc21`: the growth in [1] was 119%; in assay [16] it was 116%; in assay [2] it was 50.2%; in [17], 97.6%; in assay [5], 104%; in assay [6], 88.7%. Further, the growth in assay [7] was 102%; in [8], 81.7%; in assay [9], 103%; in assay [10], 102%; in [11], 98.9%; in [18], 99.7%. Besides, the growth in assay [13] was 94.5%; in assay [14], 79.5%; in assay [15], 78.3%.
Regarding `ClCCN(CCCl)c1nc(Cl)c(C2CC(c3ccccc3)=NN2c2ccccc2)s1` (stereo unspecified), the growth in assay [1] is 83.3%; in assay [2], 75.1%; in assay [17], 113%; in assay [4], 82.5%; in assay [5], 78.9%; in assay [6] it was 75.8%. Further, the growth in assay [7] is 89.1%; in assay [8], 89.5%; in assay [9], 81.4%; in [12], 99.5%; in [18] it was 107%; in assay [13], 99.9%. The growth in assay [14] was 87.4%; in assay [15] it was 91.6%.
Turning to `C[C@]12CC[C@@H]3C4=C(CC[C@H]3[C@@H]1CC[C@@H]2O)CC(=O)CC4`, the growth is 94% in [1]; 90.8% in assay [2]; 117% in assay [3]; 116% in [17]; 105% in [4]; 103% in assay [6]. The growth in assay [7] is 59%; in assay [8], 72%; in [9] it was 92%; in [10], 96.3%; in assay [18], 121%; in assay [14], 5.03% (active). Moreover, the growth in assay [15] was 118%.
As to `C#CC1(O)CCC2(C)C(CCC3C4CCC(=O)C4(C)CCC32)C1` (stereo unspecified), the growth in assay [1] was 86.4%; in assay [3], 106%; in [17] it was 103%; in assay [6], 90.9%; in assay [7], 96.2%; in assay [8] it was 89.3%. Moreover, the growth in [10] was 91.2%; in assay [12], 99.8%; in [18], 104%; in assay [13] it was 109%; in assay [14], 94.3%; in assay [15], 104%.
For `c1ccc(-c2ccc3ccccc3[o+]2)cc1`, the growth in assay [1] is 85.4%; in assay [16], 83.2%; in [2] it was 81.2%; in assay [3], 111%; in assay [17], 101%; in assay [4] it was 89.1%. Also, the growth was 80.5% in assay [5]; 88.8% in assay [7]; 87.1% in assay [8]; 92.4% in [10]; 86.4% in assay [11]; 103% in [12]. The growth in assay [18] was 82.7%; in assay [14], 94.1%; in assay [15], 67%.
For `C/C(=C\c1cc(C(F)(F)F)n(-c2ccc(N)cc2)n1)[C@@H]1C[C@@H]2O[C@]2(C)CCC[C@H](C)[C@H](O)[C@@H](C)C(=O)C(C)(C)[C@@H](O)CC(=O)O1`, the growth in assay [1] is 38.9%; in assay [16], 37.9%; in assay [3], -45% (active); in [17] it was 58.1%; in [5], -16.2% (active); in assay [6], 9.42% (active). Besides, the growth in [8] is 31.8%; in assay [9], 25.3%; in assay [10], 12.8%; in [18] it was 31.1%; in assay [13], -0.038% (active); in [14] it was -11.5% (active). Also, in assay [15], the growth was 7.93% (active).
Take `O=C(O)c1[nH]c(=O)[nH]c(=O)c1F`: the growth was 86.2% in assay [1]; 106% in assay [16]; 88.9% in assay [2]; 113% in assay [17]; 106% in assay [4]; 99% in [5]. For the same molecule, the growth in assay [6] was 95.6%; in assay [8], 121%; in [9] it was 66.8%; in assay [10], 78.4%; in [11], 73.7%; in [12] it was 104%. Further, the growth in assay [18] was 95.1%; in [13], 106%; in assay [14], 123%; in assay [15] it was 109%.
As for `c1ccc([As]=[As]c2ccccc2)cc1` (stereo unspecified), the growth in assay [1] is 5.17% (active); in assay [3] it was -89.6% (active); in [17] it was -84.5% (active); in assay [4], -82.8% (active); in assay [6], -22.9% (active); in assay [7] it was -70.5% (active). Further, the growth in assay [9] is -51.4% (active); in [11], -47.4% (active); in assay [12] it was -7.9% (active); in assay [18], -84.1% (active); in [13], -93% (active); in assay [14], 37.8%. Also, the growth in [15] is -76.2% (active).
Regarding `CN(Cc1cccnc1)N=O`, the growth is 92.3% in assay [1]; 95.3% in [16]; 89.9% in assay [2]; 105% in assay [3]; 96.6% in assay [17]; 102% in assay [4]. Also, the growth in [6] is 95.9%; in assay [7] it was 103%; in assay [8] it was 99.9%; in assay [10], 100%; in [11], 102%; in assay [18], 99.7%. Moreover, the growth in assay [13] was 101%; in assay [14], 89%; in assay [15], 95.9%.

For the origin of these results see PubChem BioAssay (NCI).
